Bioassay records as filed in PubChem BioAssay.
VACV mCherry inh = vaccinia inhibition (mCherry reporter) | Vaccinia virus mCherry reporter infection, fluorescence | AID 720579 | Potency, µM (titrated, usually from 36.5 µM), usual class: inhibitors | actives 0.63% (n = 310,000); calls by dose curve; tested in A549 cells; note: nearly all actives have a fitted effect of over 35% in size
HCV inh = inhibitors of hepatitis C virus infection; Huh7.5.1 HCVcc-Cre infection, luciferase reporter, 44 h; Potency, µM (titrated, usually from 41.8 µM), most hits filed as inhibitors; actives 3.4% (n = 340,000)
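Compounds are dispensed onto cells plated 4 h earlier at 1,000 per well, with HCVcc-Cre virus (about 0.5 moi) added next. Following 44 h of culture, luminescent signal is measured for 15 sec after 15 min with substrate at room temperature.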
VACV Venus inh = inhibitors of vaccinia virus (Venus reporter); Vaccinia virus Venus reporter expression, fluorescence; Potency, µM (series often up to 36.5 µM), hits mostly inhibitors; actives 0.46% (n = 330,000); calls by dose curve; tested in A549 cells; note: nearly all actives have a fitted effect of over 30% in size
Pf growth 48h = P. falciparum growth inhibition at 48 hours (one generation). P. falciparum luciferase growth in erythrocytes, 48 h. Potency, µM (top dose mostly 28.7 µM), most hits filed as inhibitors. actives 5.9% (n = 310,000)
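First compound was added to culture medium, then infected red cells at 0.1% parasitemia and 2% hematocrit (final). After incubation at 37 C under 5% CO2, luciferase detection reagent was dispensed and light output recorded.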
NS1 inh = influenza NS1 inhibition; actives 0.4% (n = 270,000); AID 2326; Potency, µM (titrated, usually from 46.1 µM); calls by dose curve; note: actives are rising curves; nearly all actives have a fitted effect of over 50% in size
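Recovery from NS1-induced slow growth read by OD600 in budding yeast switched to galactose assay medium (pH 6.0, -URA) at 1:100 dilution. Compound 23 nl per well; the matching strain lacking NS1 serves as control.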
Pf growth 96h = inhibits malaria parasite growth, 96 h; P. falciparum luciferase reporter growth, 96 h; Potency, µM (highest dose often 28.7 µM), most hits filed as inhibitors; actives 6.9% (n = 320,000)
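Parasite growth measured via integrated firefly luciferase reporter in P. falciparum. Infected erythrocytes at 2% hematocrit, 0.05% parasitemia final were treated 96 hours at 37 C under 5% CO2, and luminescence was read.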
Hits are given with their value; - = inactive; ? = inconclusive; . = no result shown; [ ] = dose if it differs, or a comment. Sampled rows, rich in hits. Any-hit rate of the full collection: about 11%. Unless noted, calls come from the whole dose curve; as a rule, active = well fitted inhibition curve with a large enough effect; inconclusive = small, poorly fitted or top-dose-only effect, or another doubt; inactive = no such curve, though single readings can be large or run the other way.

SMILES	VACV mCherry inh	HCV inh	VACV Venus inh	Pf growth 48h	NS1 inh	Pf growth 96h
CC(C)(Oc1ccc(Cl)cc1)C(=O)N1CCN(c2ccccn2)CC1	.	-	-	15µM	-	.
CC12CCC(=O)N1C(C(=O)Nc1nnc(SCc3ccccc3)s1)CS2 (stereo unspecified)	-	-	-	-	.	-
CC(C)(C)OC(=O)N1CC=C2C(C#N)=C(N)C(C#N)(C#N)[C@H](c3cccnc3)[C@H]2C1	-	-	-	-	-	.
COc1ccc(-c2oc3ccc(N4CCOCC4)cc3c2C#CCO)cc1	5.62µM	?	?	.	.	.
O=C1C(Cc2ccccc2)Nc2ncnc(N3CCOCC3)c2N1Cc1ccc(Cl)cc1 (stereo unspecified)	-	-	-	9.3µM	.	-
Cc1cccc(-c2nc3c4ccccc4n(CC(=O)Nc4cc(F)ccc4F)c(=O)n3n2)c1	-	.	-	.	.	.
CCC12CN3CCN(CC(C3)/C1=N/NC(N)=O)C2	-	-	-	-	.	-
COc1cc(-c2nc3ccccn3c2/N=C/c2ccccc2)ccc1O	-	-	-	-	-	-
Cc1cccc(NC(=O)CSc2nc3[nH]ncc3c(=O)n2-c2ccccc2)c1	.	.	.	-	?	7.38µM
FC(F)(F)c1cnc(-c2cnc(-c3ccccn3)nc2)c(Cl)c1	-	-	-	-	.	6.6µM
CN(C)c1ccc(C(C(=O)NCc2ccccc2)N(Cc2cccnc2)C(=O)c2snc(C(N)=O)c2N)cc1 (stereo unspecified)	-	-	-	?	-	13µM
C/C(=N\Nc1cc(N2CCOCC2)nc(C)n1)c1ccc(F)cc1	-	?	-	-	-	?
CC(=O)OCC(=O)[C@@]1(OC(C)=O)[C@@H](C)C[C@H]2[C@@H]3C[C@H](F)C4=CC(=O)C=C[C@]4(C)[C@@]3(F)[C@@H](O)C[C@@]21C	-	-[8.37 µM]	-	?	-	?
CN(CC(=O)Nc1cccc(F)c1)C(=O)c1cccc(N2C(=O)CCC2=O)c1	.	-	.	-	.	?
COc1ccc(NC2c3ccccc3C(=O)N2c2ccccn2)cc1Cl (stereo unspecified)	?	-	-	.	-	8.28µM
Cc1ccc(NC2CCCN(C(=O)CCc3scnc3C)C2)cc1C (stereo unspecified)	-	-	-	-	-	-
COc1ccc(/C=C/CN2CCCC(CCC(=O)NCc3ccc(F)c(F)c3)C2)cc1 (stereo unspecified)	-	?	-	13.1µM	-	-
COc1cccc(NC(=O)C2CCN(S(=O)(=O)c3ccc4[nH]c(=O)ccc4c3)CC2)c1	-	-	-	?	-	9.28µM
N#CC(C(=O)C12CC3CC(CC(C3)C1)C2)c1nc2ccccc2[nH]1 (stereo unspecified)	.	?	?	-	-	?
CC1CCN(C(=O)CSc2nnc(CNC(=O)COc3ccc(Cl)cc3)o2)CC1	-	-	-	.	-	-
Nc1cnccn1	-	.	-	.	.	.
COc1cc(CNC(=O)C2CCCC2)cc(OC)c1OC	-	-	-	-	-	-
CCc1ccc(N=C2NC(=O)CS2)cc1	-	-	-	?	-	9.3µM
COC(=O)c1c(N)c2ccccc2[nH]c1=O	-	-	-	-	-	-
CCOC(=O)Cc1csc(NC(=O)CSc2ncnc3c2cnn3-c2ccc(OC)cc2)n1	-	?	-	9.3µM	-	?
SMILES	VACV mCherry inh	HCV inh	VACV Venus inh	Pf growth 48h	NS1 inh	Pf growth 96h
NC(=S)Cc1nc(-c2ccccc2)cs1	-	-	-	?	?	?
CC(C)CNS(=O)(=O)c1ccc(OCC(=O)Nc2ccc(F)cc2F)cc1	.	-	-	-	-	?
CCN1CCC(N2CCN(c3ccc(Cl)cc3)CC2)CC1	.	-	.	-	-	-
CCOC(=O)c1cnc(-n2nc(C)cc2C)nc1Nc1cccc(C(=O)O)c1	.	-	.	-	-	?
CCOC(=O)COc1ccc(C(=O)NC2CCCCC2)cc1	.	-	.	-	-	-
COc1ccc(CC(=O)NNc2ncnc3c2cnn3-c2ccc(C)cc2)cc1	-	-	-	-	-	-
C=CC1CN(C(=O)OCC(Cl)(Cl)Cl)C2CC3c4ccc(OC)cc4NC3C3CC1C2CO3 (stereo unspecified)	-	10µM	-	.	.	.
Cc1ccc(S(=O)(=O)NCc2ccccc2)cc1C(=O)N(C)CC(=O)Nc1ccccc1Br	.	-	.	.	.	.
Nc1ncnc2c1ncn2C1O[C@H](CO)[C@@H](O)[C@@H]1O (stereo partly specified)	-	-	-	-	.	-
COc1ccc(N=C2SC(CC(=O)Nc3ccc(OC)cc3OC)C(=O)N2C)cc1 (stereo unspecified)	.	-	.	-	-	-
Cc1ccc(-c2c[n+](CC(=O)Nc3c(C)cccc3C)c3n2CCC3)cc1	.	-	.	?	-	15µM
Cc1cc(-c2nn(-c3ccccc3F)cc2CN2CCN(c3ccncc3)CC2)c(C)s1	-	?	-	4.1µM	-	?
COc1cc(OC)cc(-c2nnc(SCC(=O)N3CCOCC3)o2)c1	.	-	?	3.7µM	-	-
Cc1ccc(C(=O)COC(=O)c2ccncc2)cc1[N+](=O)[O-]	-	-	-	-	-	9.28µM
COc1cc(C2CC(=O)C=C(O)C2)cc(OC)c1OC (stereo unspecified)	-	-	-	5.9µM	-	?
CCOc1ccc(NC(=O)NC(C)CC)cc1 (stereo unspecified)	-	-	-	-	.	9.3µM
CC(C)(C)NC(=O)NC(=O)C[n+]1ccc(Cc2ccc([N+](=O)[O-])cc2)cc1	.	-	.	9.3µM	-	?
Fc1ccc2nc(-c3ccccc3)ccc2c1	-	.	-	.	.	.
